Source: PubChem (several laboratories)
An excerpt weighted towards active compounds, which were near 3.7% of everything screened.
MazF activator = increases E. coli MazEF RNase cleavage of RNA | P0AE70 | FAM/BHQ RNA-DNA oligo cleavage fluorescence, 5 h | activation, % at 20 µM | 350,000 tested, 0.32% active | AID 504720; in the data active = activation above about 50%
BoNT A protease = BoNT A light chain protease inhibition | multiplex microsphere protease substrate cleavage, flow cytometry | inhibition, % at 10 µM | 360,000 tested, 0.17% active; note: plate controls were buffer without enzyme for full effect and enzyme alone for no effect
BoNT F protease = BoNT F light chain protease inhibition | 360,000 tested, 0.22% active | Multiplex microsphere protease cleavage assay, flow cytometry | inhibition, % at 10 µM | AID 588497; in the data active = inhibition above about 35%, passing the limit was not always enough; inconclusive = no clear call, values can overlap the other calls; note: plate controls were buffer without enzyme for full effect and enzyme alone for no effect
Anthrax LF prot = anthrax lethal factor protease inhibition. inhibition, % at 10 µM. AID 588501. multiplex microsphere protease cleavage assay, LF. 360,000 tested, 0.12% active. P15917; note: plate controls were buffer without enzyme for full effect and enzyme alone for no effect
Autofluor counter = compound fluorescence in toxin protease inhibitor counterscreen. fluorescence intensity (no concentration beside the values). compound autofluorescence counterscreen, microsphere flow cytometry; stronger effect = higher value. 360,000 tested, 3.1% active; in the data active = fluorescence intensity above about 16000; inconclusive = no clear call, values can overlap the other calls
An asterisk follows results filed as active; ? = inconclusive; . = not tested or not shown; + = active, no number. Cut-off read from the data, not from the text of the source, unless noted: active = inhibition above about 30%; inconclusive = no clear call, values can overlap the other calls; inactive = below that.

SMILES	MazF activator	BoNT A protease	BoNT F protease	Anthrax LF prot	Autofluor counter
COc1ccccc1-n1c(C)nnc1SCC(N)=O	3.0	0.7	1.3	2.7	22827*
CN(CC(=O)Nc1ccc(Cl)c(C(F)(F)F)c1)C(=O)/C=C/c1cccs1	9.7	0.5	-6.4	-3.8	2837
O=C1NC[C@H](CCCCN2C[C@H](Cc3ccc(O)cc3)N(CCC3CCCCC3)C(=O)C2=O)N(CCc2ccc(O)cc2)C1=O	.	-1.7	-26.0	-5.8	5697
CS(=O)(=O)N1CCN(C/C=C/c2ccccc2)CC1	4.3	1.2	5.2	1.5	3708
COc1ccc(NC(=O)COC(=O)CCCc2c[nH]c3ccccc23)cc1	8.1	-2.6	-11.6	0.6	10725
COc1ccc(CN2C(=O)C(CC(=O)NC(c3ccccc3)c3ccccc3)CC(C(=O)N(C(C)C)C(C)C)=C2C)cc1 (stereo not drawn)	2.9	-0.3	-0.2	-4.3	3695
CC(=Nc1ccccc1)C1=C(O)C(Cc2cccc(F)c2)NC1=O (stereo not drawn)	7.3	-0.6	-7.1	-2.0	4062
Cc1ncoc1C(=O)Nc1ccccc1C(N)=O	-7.3	-0.4	-1.8	0.3	23428*
COc1ccc(CCn2c(=N)c(C(=O)NCc3ccco3)cc3c(=O)n4ccccc4nc32)cc1	5.8	2.0	1.6	3.5	22951*
N#CCCN(Cc1ccccc1)C(C(=O)NC1CCCCC1)C1CC1 (stereo not drawn)	.	-0.4	1.3	13.6	4155
COCC(=O)N(C)C[C@H]1N[C@@](C)(C(=O)OC)[C@H]2C(=O)N(Cc3ccccc3)C(=O)[C@@H]12	0.0	-0.2	2.2	-2.6	3913
CS(=O)(=O)N(CC(=O)N1CCCCCC1)Cc1ccc(Cl)cc1	1.2	?	4.4	-0.7	22456*
Clc1ccc(C2=C3CCCCn4c(-c5ccccc5)c[n+](c43)C2)cc1	16.1	7.2	-68.6	-11.2	2892
Clc1ccc(/C=C/c2nc3ccccc3[nH]2)cc1	67.5*	2.4	-5.3	-22.6	?
O=C(NCc1ccc2c(c1)OCO2)c1ccc(CN2CCOCC2)cc1	6.7	-1.3	-3.7	-0.9	16861*
O=C(O)CCC(=O)N1CCc2cc(S(=O)(=O)N3CCCCC3)ccc21	-0.3	0.4	4.3	0.8	10902
CCN1CCN(C(=S)c2ccc(OCC(=O)N3CCOCC3)cc2)CC1	7.8	1.3	-2.0	-2.2	19327*
Cc1ccc(S(=O)(=O)CNC(=S)c2cccc(Cl)c2)cc1	-4.3	-0.4	-3.1	-2.3	2536
COc1ccc(NC(C)C(=O)Nc2ccc(C#N)cc2)cc1Cl (stereo not drawn)	1.0	?	-5.4	-2.5	22894*
O=c1c2ccccc2[nH]c(=S)n1CCN1CCCC1	1.9	-0.1	0.8	-1.6	2182
COc1ccc(C)cc1NC1=C(Cl)C(=O)N(C2CCCCC2)C1=O	-1.9	-1.3	-5.3	-3.0	22693*
CCOC(=O)c1c(C)c(C(=O)N2CCCCCC2)c(C)n1CC	0.9	?	0.0	-0.1	20617*
CCCOc1ccc(-c2nn(-c3ccccc3)cc2/C=C2\SC(=S)N(C3CCS(=O)(=O)C3)C2=O)cc1 (stereo not drawn)	-128.4	49.0*	40.2*	46.6*	5968
COc1ccc(Nc2nc3cc(-c4ccccc4C)sc3c(=O)n2C)cc1OC	.	0.1	1.2	-4.9	3679
COc1cc2c(cc1OC)CN(C(=O)CCCN1C(=O)c3ccccc3C1=O)CC2	0.6	?	-1.9	-1.8	22299*
SMILES	MazF activator	BoNT A protease	BoNT F protease	Anthrax LF prot	Autofluor counter
Cc1ccc(CN2C(=O)C(CC(C)C)Nc3ncnc(N4CCCCC4)c32)cc1 (stereo not drawn)	.	0.0	-6.8	-1.1	5204
CSC(=O)CC(=O)NC(=O)c1ccccc1	-10.5	-4.2	-6.3	-2.0	25369*
O=C(Nc1ccccc1)c1cc2ccccc2o1	5.6	-0.6	-7.0	-1.4	2879
CCCC(=O)Nc1nn(CCC)c2nc3ccccc3cc12	0.4	-1.3	-4.4	-2.6	21458*
Cc1cc(NC(=S)NC(=O)CC(C)C)ccc1Br	4.1	-3.1	-6.0	1.1	25030*
Cc1ccc(NC(=O)c2sc(Cl)nc2-c2ccccc2)cc1C	66.7*	-0.1	-1.0	1.7	2992
O=C(c1ccc2c(c1)C(=O)N(Cc1ccco1)C2=O)N1CCOCC1	2.5	-4.8	-5.0	-1.3	23883*
COc1cccc(NC(=O)Cn2c(SCC(=O)N3CCOCC3)nc3ccccc32)c1	-6.1	?	-1.6	-5.4	16158*
O=C(c1ccccc1)N1CCC2(CC1)OCCO2	-2.2	-0.1	-6.7	-2.2	5478
O=C(O)CSc1nnc(-c2ccc3c(c2)OCO3)o1	0.3	1.0	-1.5	0.8	16221*
CC(C)C[C@H](N)c1nnc(SCc2ccc(Cl)cc2)o1	4.4	-0.4	?	4.4	3623
CCOC(=O)c1ccc(NC(=O)N2CCN(S(C)(=O)=O)CC2)cc1	5.2	-3.4	-5.9	-5.9	17414*
Clc1ccc(Sc2oc(/C=N/n3cnnc3)cc2Br)cc1	1.7	1.6	3.0	0.9	19698*
COc1ccc(C(=O)NCC(=O)Nc2ccc(F)cc2)cc1OC	1.0	?	-1.6	-0.3	16515*
CCC1(c2ccc(OC)cc2)NC(=O)N(CC(=O)NC2CCCCC2C)C1=O (stereo not drawn)	2.3	-0.3	4.8	-6.7	3832
CN1CCN(c2ccc([N+](=O)[O-])cc2NC(=O)c2ccccc2)CC1	6.0	?	-2.8	-4.1	16981*
COc1ccccc1NC(=O)c1ccc2nc(-c3ccccc3)c(-c3ccccc3)nc2c1	-4.3	?	2.4	-4.7	20872*
Cc1cc(C)c(C)c(S(=O)(=O)N2CCN(C(=O)c3cc(=O)[nH]c4ccccc34)CC2)c1C	-12.0	7.6	10.8	-8.9	20107*
Cc1ccccc1NC(=O)Cc1nc(COC(=O)Cc2c(F)cccc2Cl)cs1	-4.9	-1.4	-5.3	0.9	4256
Cc1cc(C(=O)N2CCN(Cc3ccc4c(c3)OCO4)CC2)cs1	-3.6	-4.6	-6.4	-1.8	25075*
COc1ccc(NC(=O)CSc2ccc3c4c(cccc24)C(=O)c2ccccc2-3)cc1	-188.3	22.8	8.0	14.4	9656
O=C(c1ccc(Cl)c(Cl)c1)c1cnc(Nc2ccccc2)s1	-17.1	-0.1	-0.8	-0.7	16510*
C[C@H](NC(=O)c1ccccc1Cl)C(=O)OC(C(=O)Nc1cc(C(F)(F)F)ccc1Cl)c1ccccc1 (stereo partly drawn)	2.2	-0.5	-17.6	0.7	2808
O=C(CNc1cc(S(=O)(=O)N2CCOCC2)ccc1N1CCCC1)Nc1ccc(Cl)cc1F	6.4	-0.3	3.4	0.4	3845
COc1ccc(C=O)c(OCc2cn(CC(=O)c3ccc(O)cc3)nn2)c1	7.8	-0.3	-4.2	3.2	3659
COc1ccc(NC(=O)C23CC4CC(C2)CC(n2cnc(Br)n2)(C4)C3)c(C)c1	3.1	1.6	15.5	6.8	7828
CN(C1CCCCC1)S(=O)(=O)Cc1ccccc1	0.7	3.3	2.1	3.4	22622*
